Residue numbers refer to the chain shown, from its start.

Consider ten sequences from PMC5700166.

Holding throughout (assay): protein-binding microarray (PBM); PBM: ~300 nM protein, 6 mM HEPES pH 7.8, 80 mM KCl, 0.5 mM EDTA, 0.5 mM EGTA, 6% glycerol, 35 ng/ul poly-dIdC, 1% milk, 1 h, room temperature; Ap Aiptasia and Nv Nematostella (sea anemones) / Co Capsaspora / Aq Amphimedon (sponge) / Dm Drosophila / Hu human; RHD is the Rel homology domain; high values mean tight binding
Holding throughout (conditions): dsDNA, one strand shown

In assay [1] the target is T1, GST-Ap-NF-kB RHD (Exaiptasia pallida (Aiptasia), UniProt A0A913YAJ5 2-422).
T1 sequence: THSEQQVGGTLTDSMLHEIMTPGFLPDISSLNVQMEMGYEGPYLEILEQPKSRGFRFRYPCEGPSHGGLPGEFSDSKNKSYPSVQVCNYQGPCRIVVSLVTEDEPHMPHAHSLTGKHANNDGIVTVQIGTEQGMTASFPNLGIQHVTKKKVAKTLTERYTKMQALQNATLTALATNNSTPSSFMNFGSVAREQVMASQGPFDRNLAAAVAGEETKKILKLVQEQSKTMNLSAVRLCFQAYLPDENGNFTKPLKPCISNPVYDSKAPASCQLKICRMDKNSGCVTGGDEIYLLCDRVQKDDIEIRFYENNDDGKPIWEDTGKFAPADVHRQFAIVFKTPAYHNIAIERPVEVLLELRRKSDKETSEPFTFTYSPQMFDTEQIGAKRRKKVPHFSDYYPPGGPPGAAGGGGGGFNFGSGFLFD

In assay [2] the target is T2, GST-Nv-NF-kB (Cys allele) (Nematostella vectensis, UniProt E5G601 2-411).
T2 sequence: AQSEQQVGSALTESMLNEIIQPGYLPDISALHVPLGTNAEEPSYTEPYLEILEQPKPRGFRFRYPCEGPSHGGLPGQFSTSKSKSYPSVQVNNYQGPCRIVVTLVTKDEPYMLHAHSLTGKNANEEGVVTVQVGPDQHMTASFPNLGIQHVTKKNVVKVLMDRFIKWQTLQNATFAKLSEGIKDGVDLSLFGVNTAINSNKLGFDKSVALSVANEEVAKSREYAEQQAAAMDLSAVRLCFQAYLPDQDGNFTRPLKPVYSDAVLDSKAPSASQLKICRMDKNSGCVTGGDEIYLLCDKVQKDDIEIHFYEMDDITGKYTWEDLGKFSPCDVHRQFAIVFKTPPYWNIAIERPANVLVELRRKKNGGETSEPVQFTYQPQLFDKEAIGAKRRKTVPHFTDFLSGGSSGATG

The target of assay [3] is T3, GST-Co-NF-kB (Capsaspora owczarzaki, UniProt F1ARL5 200-546).
T3 sequence: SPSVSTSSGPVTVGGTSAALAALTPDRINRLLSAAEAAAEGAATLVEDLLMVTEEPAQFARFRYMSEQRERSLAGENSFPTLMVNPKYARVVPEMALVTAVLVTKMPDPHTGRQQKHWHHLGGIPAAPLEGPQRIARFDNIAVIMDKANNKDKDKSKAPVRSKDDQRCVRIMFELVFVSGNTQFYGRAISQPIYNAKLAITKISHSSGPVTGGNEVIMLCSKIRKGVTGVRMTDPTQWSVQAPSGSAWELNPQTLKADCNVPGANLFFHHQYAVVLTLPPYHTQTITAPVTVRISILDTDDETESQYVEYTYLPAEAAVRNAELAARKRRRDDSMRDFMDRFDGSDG

Assay [4] concerns the target T4, GST-Dm-Relish (Drosophila melanogaster, UniProt Q94527 99-473).
T4 sequence: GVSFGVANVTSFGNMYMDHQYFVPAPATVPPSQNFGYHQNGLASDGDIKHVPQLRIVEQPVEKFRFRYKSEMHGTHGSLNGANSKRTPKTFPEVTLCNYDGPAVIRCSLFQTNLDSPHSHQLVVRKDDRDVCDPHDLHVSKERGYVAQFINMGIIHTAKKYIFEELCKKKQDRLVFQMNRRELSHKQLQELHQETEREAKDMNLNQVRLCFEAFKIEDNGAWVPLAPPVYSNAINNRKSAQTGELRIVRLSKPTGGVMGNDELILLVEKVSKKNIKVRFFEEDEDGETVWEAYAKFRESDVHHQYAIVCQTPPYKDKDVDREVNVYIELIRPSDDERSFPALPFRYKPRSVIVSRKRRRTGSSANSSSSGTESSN

The target in assay [5] is T5, GST-Aq-NF-kB (Amphimedon queenslandica, UniProt A9Y5G7 2-389).
T5 sequence: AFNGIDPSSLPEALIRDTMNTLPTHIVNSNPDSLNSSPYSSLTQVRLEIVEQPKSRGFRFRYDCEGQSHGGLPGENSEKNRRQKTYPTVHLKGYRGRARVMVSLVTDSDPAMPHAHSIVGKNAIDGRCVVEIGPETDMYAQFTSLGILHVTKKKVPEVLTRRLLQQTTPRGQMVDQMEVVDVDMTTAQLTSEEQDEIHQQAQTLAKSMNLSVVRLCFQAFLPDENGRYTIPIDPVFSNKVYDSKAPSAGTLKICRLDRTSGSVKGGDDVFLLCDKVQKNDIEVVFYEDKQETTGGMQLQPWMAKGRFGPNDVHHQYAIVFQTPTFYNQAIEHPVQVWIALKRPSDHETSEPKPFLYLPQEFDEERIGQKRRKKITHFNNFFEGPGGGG

Assay [6] addresses GST-Hu-p50 (Homo sapiens, UniProt P19838 7-356).
Assay [7] concerns the target T6, GST-Nv-NF-kB (Ser allele) (Nematostella vectensis, UniProt A7UNT2 2-411).
T6 sequence: T2 sequence with Q21R, C66S, S207N, E215Q, V217A, E225K, A268E, D399E

Sequence of GST-Hu-p50 (P19838 7-356): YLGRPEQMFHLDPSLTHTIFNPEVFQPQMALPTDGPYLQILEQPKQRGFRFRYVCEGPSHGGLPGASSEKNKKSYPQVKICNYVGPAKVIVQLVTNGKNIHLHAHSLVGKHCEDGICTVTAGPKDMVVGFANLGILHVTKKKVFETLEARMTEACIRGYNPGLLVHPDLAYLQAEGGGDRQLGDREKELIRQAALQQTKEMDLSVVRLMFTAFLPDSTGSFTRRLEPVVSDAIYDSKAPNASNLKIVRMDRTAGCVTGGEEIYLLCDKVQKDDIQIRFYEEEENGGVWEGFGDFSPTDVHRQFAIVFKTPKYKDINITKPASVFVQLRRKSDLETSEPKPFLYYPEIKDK

Turning to “CCGATTAACATCAAACAGTCCCCTGATGTTAATCGGGTCTTGATTCGCTTGACGCTGCTG”, the binding signal in assay [1] was determined as 5.58 z-score; in assay [2], 5.6 z-score; in assay [3] it was 2.54 z-score; in assay [4], 3.49 z-score; in assay [5] it was 5.66 z-score; in assay [6] it was 4.54 z-score.
In the case of “CCGATTAACATCAGGGGGGAGACTGATGTTAATCGGGTCTTGATTCGCTTGACGCTGCTG”, the binding signal was found to be 5.88 z-score in assay [1]; 4.78 z-score in assay [2]; 6.95 z-score in assay [3]; 3.61 z-score in assay [4]; 4.79 z-score in assay [5]; 6.44 z-score in assay [6].
For the sequence “CCGATTAACATCAAGGTGTTTCCTGATGTTAATCGGGTCTTGATTCGCTTGACGCTGCTG”, the binding signal in assay [1] was determined as 1.56 z-score; in assay [2], 1.48 z-score; in assay [7], 1.39 z-score; in assay [4] it was 1.91 z-score; in assay [5], 2.48 z-score; in assay [6], 3.43 z-score.
In the case of “CCGATTAACATCAGGGAGGCCCCTGATGTTAATCGGGTCTTGATTCGCTTGACGCTGCTG”, the binding signal came out at 5.52 z-score in assay [1]; 3.79 z-score in assay [2]; 1.37 z-score in assay [7]; 6.28 z-score in assay [4]; 7.2 z-score in assay [5]; 3.63 z-score in assay [6].
Take “CCGATTAACATCAGGCAAGCCCCTGATGTTAATCGGGTCTTGATTCGCTTGACGCTGCTG”: the binding signal worked out at 2.62 z-score in assay [1]; 2.83 z-score in assay [2]; 1.38 z-score in assay [7]; 2.46 z-score in assay [4]; 5.11 z-score in assay [5]; 3.36 z-score in assay [6].
On to “CCGATTAACATCACGGGATTACCTGATGTTAATCGGGTCTTGATTCGCTTGACGCTGCTG”, for which the binding signal is 3.75 z-score in assay [1]; 1.79 z-score in assay [2]; 2.51 z-score in assay [7]; 5.47 z-score in assay [4]; 4.66 z-score in assay [5]; 1.16 z-score in assay [6].
As to “CCGATTAACATCAGGGGACGTTATGATGTTAATCGGGTCTTGATTCGCTTGACGCTGCTG”, the binding signal in assay [1] stood at 4.77 z-score; in assay [2] it was 5 z-score; in assay [3], 3.19 z-score; in assay [4], 2.7 z-score; in assay [5] it was 4.72 z-score; in assay [6], 4.56 z-score.
Turning to “CCGATTAACATCAGGGGTTTTACTGATGTTAATCGGGTCTTGATTCGCTTGACGCTGCTG”, the binding signal was 5.39 z-score in assay [1]; 5.15 z-score in assay [2]; 1.49 z-score in assay [3]; 7.6 z-score in assay [4]; 5.84 z-score in assay [5]; 5.77 z-score in assay [6].
Consider “CCGATTAACATCAAAATAGCCCCTGATGTTAATCGGGTCTTGATTCGCTTGACGCTGCTG”, for which the binding signal in assay [1] amounted to 5.32 z-score; in assay [2] it was 5.99 z-score; in assay [3] it was 1.88 z-score; in assay [4], 4.12 z-score; in assay [5] it was 5.87 z-score; in assay [6], 5.38 z-score.
Regarding “CCGATTAACATCAGGAGTTCCCATGATGTTAATCGGGTCTTGATTCGCTTGACGCTGCTG”, the binding signal stood at 2.2 z-score in assay [1]; 2.14 z-score in assay [2]; 1.68 z-score in assay [3]; 6.1 z-score in assay [4]; 3.51 z-score in assay [5]; 1.53 z-score in assay [6].
